# Experimental data as given in PubChem BioAssay AID1345082 (National Center for Advancing Translational Sciences (NCATS), 2018).
# The campaign covered roughly 94,000 compounds. About 4,000 (4.3%) were called active. Inconclusive results (about 29%) are left out. Calls follow the shape of the dose curve; as a rule, active = well fitted inhibition curve with a large enough effect; inconclusive = small, poorly fitted or top-dose-only effect; inactive = no such curve, though single readings can be large or run the other way. Only a selection was taken, and actives are over-represented in it overall.
# Experiment: Cytotoxic Profiling in NIH 3T3 Cell Line of Diverse Libraries Using Quantitative High-Throughput Screening; also: nearly all actives have a fitted effect of over 55% in size
# Settings: NIH 3T3 viability, CellTiter-Glo ATP luminescence, 48-72 h; series mostly up to 96.7 µM; activity change, negative = cytotoxicity: at the top concentration
# Summary of the method: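 Cells were seeded at 400 per well, treated with pin-transferred compound, and kept 48 or 72 hr at 37 °C before CellTiter-Glo addition and luminescence imaging of cellular ATP.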
# % is scaled to controls: 0 for no effect and ±100 for the full control effect; potency is read from the fitted curve at half-maximal effect.
Structure (SMILES),"activity change, negative = cytotoxicity",Potency,outcome
CCn1cc(Cl)c(C(=O)N2CCCn3cc(-c4ccccc4)nc32)n1,-11.8% (inactive),,
COc1ccc(S(=O)(=O)N2CCCC(Cn3cnc4cccnc43)C2)cc1 (configuration not stated),,,inactive
Cn1ncc2c(C(=O)NCC#N)cc(-c3cccc(C(F)(F)F)c3)nc21,-27.8% (inactive),,
O=C(NCc1ccc(F)cc1)C1CCN(c2nccc(Nc3ccccc3F)n2)CC1,,44.7 µM (active),
COc1ccccc1-c1cc(C(=O)N(C)C)nc2c1cnn2C,3.84% (inactive),,
COCCN1C(=O)CS(=O)(=O)C12CCN(C(=O)c1ccc(OC)cc1)CC2,-5.73% (inactive),,
O=C(C1CCCC1)N1C[C@@H](CO)[C@H](c2ccncc2)C1,2.17% (inactive),,
COCCC1(NC(=O)c2ccccc2)CCN(Cc2ccc(F)cc2F)CC1,-5.71% (inactive),,
CCCn1ncc(C(=O)NCC2(O)CCCNC2)c1C (configuration not stated),,,inactive
N[C@@H](Cc1cnc[nH]1)C(=O)N1CCC(c2cc(N3CCCC3)ncn2)CC1,-4.08% (inactive),,
COc1ccccc1-c1onc(C)c1C(=O)NCc1ccc(Cl)cc1,-28.6% (inactive),,
Cc1oc(-c2cccc(Oc3ccccc3)c2)nc1CN1CCOC(CCN)C1 (configuration not stated),,25.1 µM (active),
COCCN1CCC(N2CCN(S(=O)(=O)c3ccccc3)CC2)C1=O (configuration not stated),-10.6% (inactive),,
COCCNC(=O)C1CCCN(Cc2cccc(-c3cccs3)c2)C1 (configuration not stated),-26.2% (inactive),,
CCNC(=O)[C@@H]1C[C@@H](NC(=O)c2csc(C)c2CC)CN1C1CCCC1,-28.1% (inactive),,
CC(C)c1ccccc1NC(=O)Cn1cccc1-c1nc(-c2ccccc2)no1,0.152% (inactive),,
O=C(c1cccc(F)c1)N1CCC(CCOc2ccc(F)cc2)C1 (configuration not stated),,39.8 µM (active),
COc1cc(C)c(CN2CCN3C(=O)CNC(=O)C3C2)cc1C(C)C (configuration not stated),-22% (inactive),,
O=C(NCc1ccccc1)c1ccc2nnc(C3CC3)n2c1,-24.4% [at 138 µM] (inactive),,
COc1cccc(-c2ccc(C(=O)N3CCC(NC(=O)Cc4ccc(F)cc4)CC3)cc2)c1,,39.8 µM (active),
C=CCC1(C(=O)O)CCCN(Cc2cn[nH]c2C(=O)O)C1 (configuration not stated),0.72% (inactive),,
O=C(Cc1ccc(F)cc1)NC1CCN(c2nc3ncccc3o2)C1 (configuration not stated),-8.47% [at 138 µM] (inactive),,
COc1cccc(NC(=O)c2ccc3c(c2)NC(C)(COc2ccccc2)CO3)c1 (configuration not stated),,39.8 µM (active),
COCCOCc1nc(C2CCN(C(=O)c3ccncc3)CC2)no1,-9.28% (inactive),,
COc1ccccc1-c1onc(C)c1C(=O)NCCC(c1ccccc1)c1ccccc1,,31.6 µM (active),

Structure (SMILES),"activity change, negative = cytotoxicity",Potency,outcome
Cc1noc(C)c1CC(=O)N1CCC(c2n[nH]c(=O)n2Cc2ccc(F)cc2)CC1,-5.74% (inactive),,
O=C(Nc1cccc(Cl)c1)c1cnc2c(c1)N(C(=O)CCc1ccccc1)CCC2,-20% [at 138 µM] (inactive),,
O=C(NC1CCOC1)c1ccc2oc(-c3ccc(C(F)(F)F)cc3)nc2c1 (configuration not stated),-13.7% (inactive),,
Cc1ccc(-c2ccc3nnc(CNC(=O)c4ccncc4)n3n2)cc1C,-13% (inactive),,
COc1ccccc1-c1cnc(NC(=O)c2ccc(Cl)cc2)c2c1CCO2,,79.4 µM (active),
COc1cccc(-c2cc(C(=O)N3CCN(C(C)=O)CC3)c3cnn(C)c3n2)c1,-17.5% (inactive),,
COc1cc(F)ccc1-c1ccnc2nc(C(C)C)nn12,-24.5% (inactive),,
COCCNC(=O)[C@@H]1CCC[C@@H](NCc2ccc(F)cc2)CN(C)C(=O)C1,-11.3% [at 174 µM] (inactive),,
O=C(CN1C(=O)NC2(CCCCC2)C1=O)Nc1cccc(Br)c1,-14.9% (inactive),,
O=C(N[C@@H]1CN(c2ncccn2)C[C@H]1CO)c1ccco1,-10.3% (inactive),,
COc1ccc(C(=O)NCc2nnc3ccc(-c4ccc(C)cc4)nn23)cc1F,-24.2% (inactive),,
CC(C)CN1C(=O)c2cccn2CC1C(=O)NCC1CCN(Cc2cccc(F)c2)CC1 (configuration not stated),-14.1% (inactive),,
COc1cccc(CCC(=O)N2CCCC2c2nc(C3CCOCC3)no2)c1 (configuration not stated),,,inactive
CCn1c(C2CCCN(C(=O)c3ccc(C(C)(C)C)cc3)C2)nn(C)c1=O (configuration not stated),-23.2% (inactive),,
COC1CN(C2CCN(C(=O)C3CCC3)CC2)C12CCOCC2 (configuration not stated),-14.8% (inactive),,
Cc1nc(CCNC(=O)C2CCCN(c3nc(-c4ccccc4)nc4c3CCC4)C2)n[nH]1 (configuration not stated),-19.5% (inactive),,
CNC(=O)[C@H]1C[C@H](Oc2cccnc2)CN1C(=O)c1ccccc1,-6.57% (inactive),,
Cc1ccc(-c2cc3c(=O)n(CCNC(=O)Cc4c[nH]c5ccccc45)ccn3n2)cc1C,-17.1% (inactive),,
COc1ccc2ccc(OCc3nc(C(=O)N4CCC(=O)NCC4C)co3)cc2c1 (configuration not stated),-26.5% (inactive),,
COc1ccccc1-c1ccc(C(=O)N2CCC(C(=O)NC3CC3)CC2)cc1,-28.9% (inactive),,
CC1(C)[C@H](Cc2cc(CC3CCCCC3)on2)C[C@@H]1NC(=O)C1CCC1,,39.8 µM (active),
COc1ccccc1-c1ccc(C(=O)O)cc1,-6.43% [at 138 µM] (inactive),,
O=[S+]([O-])(c1ccccc1)N1CCCC2(CC(c3ccccn3)=NO2)C1 (configuration not stated),,,inactive
CN1C(=O)CC[C@]2(C(=O)NCC3CCCCC3)CCCC[C@@H]12,-6.67% (inactive),,
CC(C)CNC(=O)c1nnn2c1COC(c1ccc(Br)cc1)C2 (configuration not stated),-19.1% (inactive),,

Structure (SMILES),"activity change, negative = cytotoxicity",Potency,outcome
COc1ccc(-c2cc(N3CCC(NC(=O)c4ccoc4)CC3)n[nH]2)cc1,-20.6% (inactive),,
COc1ccc(-c2[nH]nc3ncc(C(=O)Nc4ccccc4)nc23)c(C)c1,,28.2 µM (active),
Cc1ccccc1CN1CCC(N2CCCC(C(=O)NC3CC3)C2)CC1 (configuration not stated),-0.637% (inactive),,
CC(C)CNC(=O)C1COC2(CCC(C)CC2)N1C(=O)c1cccc(F)c1 (configuration not stated),-12% (inactive),,
COc1cccc(-c2ccc(CN3CCCC3C(=O)NCc3ccccc3Cl)cc2)c1 (configuration not stated),,39.8 µM (active),
CCc1noc(-c2cccn3c(CNC(=O)C(CC)c4ccccc4)nnc23)n1 (configuration not stated),,,inactive
COCCN1C(=O)c2cccn2CC1CNC(=O)c1cc2ccccc2[nH]1 (configuration not stated),-6.67% (inactive),,
Cc1ccc(F)cc1S(=O)(=O)N1CCC(OC2CCN(Cc3ccccc3)CC2)CC1,,35.5 µM (active),
O=C(NCc1cccnc1)c1nc(-c2ccc(Cl)nc2)c2cnccn12,-19.1% (inactive),,
CCN1CC2(CCN(Cc3c(OC)ccc(F)c3F)CC2)OC1=O,-17.4% (inactive),,
O=C(NCc1nc(-c2ncccn2)no1)[C@H]1CNC[C@@H](C(=O)N2CCCC2)C1,-8.69% (inactive),,
CC1=C[C@@H](CN2CCOCC2)[C@H](C(C)C)C[C@H]1Cc1nnc(-c2ccc([N+](=O)[O-])cc2)o1,,35.5 µM (active),
CCCc1nnc(C[C@@H]2C[C@@H](C(C)C)[C@H](CN3CCC[C@H]3CO)C=C2C)o1,,50.1 µM (active),
COc1ccc(-c2cccc(C(=O)NCc3cccc(Cl)c3)c2)nn1,,35.5 µM (active),
CC(=O)N1CC2(CCN(Cc3ncc[nH]3)CC2)CC1C(=O)O (configuration not stated),0.833% (inactive),,
CCCOc1cc(C)c2c(c1C)C[C@H](C(C)C(=O)N1CCOCC1)CC2 (some centres not stated),-17.8% [at 174 µM] (inactive),,
COc1cc(CCC(=O)N2C[C@@H](C(N)=O)[C@H](c3n[nH]c(C)n3)C2)on1,-12.8% (inactive),,
O=C(C1CCCC1)N1Cc2ccccc2CC2(CCCCN2CC2CCNCC2)C1 (configuration not stated),,17.8 µM (active),
CC(C)NC(=O)C1(CCO)CC12CCOCC2 (configuration not stated),-1.11% (inactive),,
COc1cccc(CNC(=O)c2cc(-c3ccc(Cl)nc3)nc3c2cnn3C)c1,-18.5% (inactive),,
COc1ccc2nc3n(c2c1)[C@@H](CNC1CCCCC1)COC3,,39.8 µM (active),
O=C(NC1CCCCC1)C1CCCN(c2nccc(Nc3ccccc3F)n2)C1 (configuration not stated),,14.1 µM (active),
COc1cccc(CN2CC3(C2)C(=O)N(Cc2ccccc2F)C(=O)[C@@H]2C[C@@H](O)CN23)c1,-5.45% (inactive),,
Cc1cnc(CCNS(=O)(=O)Cc2ccccc2F)n1Cc1ccccc1,-26.8% (inactive),,
CCc1noc(-c2ccn3c(CNC(=O)c4ccco4)nnc3c2)n1,,,inactive

Structure (SMILES),"activity change, negative = cytotoxicity",Potency,outcome
O=C1CCN(C(=O)c2ccc3ccccc3n2)CCCCCCN1,-19.4% (inactive),,
O=C(c1ccccc1F)N1CCC(c2nc(C3CCOCC3)no2)CC1,-23.9% (inactive),,
CCOc1ccc2c(n1)CCN(C(=O)Nc1ccc(OC)cc1C)C2,-23.3% (inactive),,
O=C(NCc1ccc2c(c1)OCO2)C1CCCN(Cc2cccc(-c3cccs3)c2)C1 (configuration not stated),,31.6 µM (active),
COc1ccc(-c2ccccc2C(=O)N2CCC(NC(=O)Cc3ccc(F)cc3)CC2)nn1,-4.48% (inactive),,
O=C(Nc1cccc(Cl)c1)C1CN(c2ccccc2)C(=O)N1 (configuration not stated),-11.9% [at 138 µM] (inactive),,
Cc1cc(C(=O)N2CC[C@@H]3CN(Cc4ccccc4)[C@@H]3C2)nn1C,3.88% (inactive),,
CC(=O)c1cccc(NC(=O)Cn2c(-c3ccc(Cl)cc3)nc(C)cc2=O)c1,-23.6% (inactive),,
COCC(=O)N[C@H]1CO[C@H]2[C@@H]1OC[C@@H]2Nc1nccc(C(C)(C)C)n1,-7.3% [at 174 µM] (inactive),,
CC(C)NC(=O)C1CCC(=O)N1C1CCN(C(=O)C2CCCCC2)CC1 (configuration not stated),1.11% (inactive),,
COc1ccc(CNC(=O)CC[C@H]2CNC(=O)[C@@H]3[C@@H](CCN3C3CCOCC3)N2C)cc1,1.52% (inactive),,
Cc1ccc(CCN2C[C@]34C=C[C@H](O3)C(C(=O)N(C)Cc3nccn3C)C4C2=O)cc1 (some centres not stated),1.63% (inactive),,
CNC(=O)[C@H]1C[C@H](Oc2ccccc2)CN1C(=O)c1cc(-c2ccccc2)n[nH]1,-20.2% (inactive),,
CN(C)Cc1cn(C[C@H]2C[C@@H](NS(=O)(=O)c3ccccc3)[C@H](O)[C@@H]2O)nn1,-5.32% [at 174 µM] (inactive),,
CN1CCCN(C(=O)c2ccoc2)c2ccccc21,-21.9% (inactive),,
O=C(c1nc(-c2cccnc2)c2cnccn12)N1CCN(c2ncccn2)CC1,-8.83% (inactive),,
CCN1CC(C(=O)NCC2(c3ccccc3F)CCCC2)CC1=O (configuration not stated),-19.2% (inactive),,
CC(C)(C)CC(=O)NC1CCN(c2cnn(CC3CC3)c(=O)c2)CC1,-25% (inactive),,
Cc1ccc(CN2CCNC(=O)C2CC(=O)NC2(CO)CCCC2)cc1 (configuration not stated),-0.757% (inactive),,
Cc1ccc(-c2cccc(CN3CCCC(NC(=O)c4ccc(C(F)(F)F)cc4)C3)c2)cc1Cl (configuration not stated),-4.84% (inactive),,
O=C(c1ccc(F)c(F)c1)N1CCN(C2CCN(CCc3ccccc3)C2=O)CC1 (configuration not stated),-8.32% (inactive),,
CN1C[C@@H](NC(=O)COc2ccccc2)C[C@H]1c1nc(-c2ccc3c(c2)OCO3)no1,-28.1% [at 174 µM] (inactive),,
